Common to all, as to test: PBM; 200 nM protein, PBS
Settings in all cases: dsDNA, one strand shown

For assay [1], the target named is T1, NKX2-6 (Homo sapiens, UniProt A6NCS4 118-204).
T1 sequence: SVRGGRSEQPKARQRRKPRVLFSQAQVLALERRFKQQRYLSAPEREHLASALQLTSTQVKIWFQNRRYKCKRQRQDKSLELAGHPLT

The target of assay [2] is T2, NKX2-6 (Homo sapiens, UniProt A6NCS4 118-204, F151L).
T2 sequence: T1 sequence with F34L

The target of assay [3] is VAX1 (Homo sapiens, UniProt Q5SQQ9 86-172).
The target in assay [4] is VAX1 (Homo sapiens, UniProt Q5SQQ9 86-172, T142I).
VAX1 (Homo sapiens, UniProt Q5SQQ9 86-172, T142I), sequence (Q5SQQ9 86-172 T142I): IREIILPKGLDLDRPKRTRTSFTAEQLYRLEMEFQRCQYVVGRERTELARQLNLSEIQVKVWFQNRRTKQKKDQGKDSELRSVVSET
Assay [5] deals with VAX1 (Homo sapiens, UniProt Q5SQQ9 86-172, K157R).
VAX1 (Homo sapiens, UniProt Q5SQQ9 86-172, K157R), sequence (Q5SQQ9 86-172 K157R): as the sequence (Q5SQQ9 86-172 T142I) above, with I57T, K72R counted along it
The target in another assay is PITX2 (Homo sapiens, UniProt Q99697 72-157).

Changes are numbered by the printed parent chain.

VAX1 (Homo sapiens, UniProt Q5SQQ9 86-172), sequence (Q5SQQ9 86-172): as the sequence (Q5SQQ9 86-172 T142I) above, with I57T counted along it

In the case of CGCGGTCA, the binding signal with NKX2-6 [1] was 9.54 upbm affinity estimate (log intensity, higher = more binding, comparable within an allelic series); with NKX2-6 [2] it was 9.33 upbm affinity estimate (log intensity, higher = more binding, comparable within an allelic series).
Consider CGTCCGTA, for which the binding signal in the assay with NKX2-6 [1] is 9.42 upbm affinity estimate (log intensity, higher = more binding, comparable within an allelic series); with NKX2-6 [2], 9.44 upbm affinity estimate (log intensity, higher = more binding, comparable within an allelic series).
On to GGCCCGTA, for which the binding signal in the assay with NKX2-6 [1] is 9.15 upbm affinity estimate (log intensity, higher = more binding, comparable within an allelic series); with NKX2-6 [2], 9.45 upbm affinity estimate (log intensity, higher = more binding, comparable within an allelic series).
For the sequence GACCACTC, the binding signal is 12.3 upbm affinity estimate (log intensity, higher = more binding, comparable within an allelic series) with NKX2-6 [1] and 9.92 upbm affinity estimate (log intensity, higher = more binding, comparable within an allelic series) in the assay with NKX2-6 [2].
As to AGGGACGA, the binding signal was 9.37 upbm affinity estimate (log intensity, higher = more binding, comparable within an allelic series) with NKX2-6 [1] and 9.28 upbm affinity estimate (log intensity, higher = more binding, comparable within an allelic series) with NKX2-6 [2].
Turning to GCGACAGC, the binding signal with NKX2-6 [1] is 9.46 upbm affinity estimate (log intensity, higher = more binding, comparable within an allelic series); in the assay with NKX2-6 [2] it was 9.41 upbm affinity estimate (log intensity, higher = more binding, comparable within an allelic series).
Take CAGTCTGC: the binding signal with NKX2-6 [1] was 9.37 upbm affinity estimate (log intensity, higher = more binding, comparable within an allelic series); in the assay with NKX2-6 [2] it was 9.38 upbm affinity estimate (log intensity, higher = more binding, comparable within an allelic series).
Turning to ACACCCGT, the binding signal with NKX2-6 [1] is 8.98 upbm affinity estimate (log intensity, higher = more binding, comparable within an allelic series); in the assay with NKX2-6 [2], 9.33 upbm affinity estimate (log intensity, higher = more binding, comparable within an allelic series).
Consider CCTTAAGA, for which the binding signal with NKX2-6 [1] was 12.4 upbm affinity estimate (log intensity, higher = more binding, comparable within an allelic series); with NKX2-6 [2], 10.1 upbm affinity estimate (log intensity, higher = more binding, comparable within an allelic series).
With CGCTTAAG, the binding signal was 12.2 upbm affinity estimate (log intensity, higher = more binding, comparable within an allelic series) in the assay with NKX2-6 [1]; 9.23 upbm affinity estimate (log intensity, higher = more binding, comparable within an allelic series) in the assay with VAX1 [3]; 9.9 upbm affinity estimate (log intensity, higher = more binding, comparable within an allelic series) with NKX2-6 [2]; 8.86 upbm affinity estimate (log intensity, higher = more binding, comparable within an allelic series) in the assay with VAX1 [4]; 9.02 upbm affinity estimate (log intensity, higher = more binding, comparable within an allelic series) with VAX1 [5].
As to ATCCCAGG, the binding signal is 9.47 upbm affinity estimate (log intensity, higher = more binding, comparable within an allelic series) in the assay with NKX2-6 [1] and 9.43 upbm affinity estimate (log intensity, higher = more binding, comparable within an allelic series) with NKX2-6 [2].
Turning to CCAAGGCA, the binding signal with NKX2-6 [1] is 9.52 upbm affinity estimate (log intensity, higher = more binding, comparable within an allelic series); with NKX2-6 [2] it was 9.42 upbm affinity estimate (log intensity, higher = more binding, comparable within an allelic series).
With CTTAAGGC, the binding signal in the assay with NKX2-6 [1] was 11.5 upbm affinity estimate (log intensity, higher = more binding, comparable within an allelic series); in the assay with NKX2-6 [2] it was 9.76 upbm affinity estimate (log intensity, higher = more binding, comparable within an allelic series).
As for ATACTTAG, the binding signal with NKX2-6 [1] is 13.1 upbm affinity estimate (log intensity, higher = more binding, comparable within an allelic series); with NKX2-6 [2] it was 10.4 upbm affinity estimate (log intensity, higher = more binding, comparable within an allelic series).
Regarding CACCGTAG, the binding signal with NKX2-6 [1] is 9.56 upbm affinity estimate (log intensity, higher = more binding, comparable within an allelic series); with NKX2-6 [2], 9.37 upbm affinity estimate (log intensity, higher = more binding, comparable within an allelic series).
On to ATCTTCAC, for which the binding signal with NKX2-6 [1] is 11.1 upbm affinity estimate (log intensity, higher = more binding, comparable within an allelic series); with NKX2-6 [2], 9.83 upbm affinity estimate (log intensity, higher = more binding, comparable within an allelic series).
On to GCTATTGA, for which the binding signal with NKX2-6 [1] was 11.7 upbm affinity estimate (log intensity, higher = more binding, comparable within an allelic series); with NKX2-6 [2], 9.84 upbm affinity estimate (log intensity, higher = more binding, comparable within an allelic series).
Turning to GCGTCGCA, the binding signal with NKX2-6 [1] is 9.48 upbm affinity estimate (log intensity, higher = more binding, comparable within an allelic series); with NKX2-6 [2], 9.49 upbm affinity estimate (log intensity, higher = more binding, comparable within an allelic series).
For CTGTGGCC, the binding signal was 9.24 upbm affinity estimate (log intensity, higher = more binding, comparable within an allelic series) with NKX2-6 [1]; 7.86 upbm affinity estimate (log intensity, higher = more binding, comparable within an allelic series) with PITX2; 9.38 upbm affinity estimate (log intensity, higher = more binding, comparable within an allelic series) with NKX2-6 [2].
For AGTGCCAC, the binding signal with NKX2-6 [1] is 11.6 upbm affinity estimate (log intensity, higher = more binding, comparable within an allelic series); in the assay with NKX2-6 [2], 9.9 upbm affinity estimate (log intensity, higher = more binding, comparable within an allelic series).
As for ACCTCTCA, the binding signal is 12 upbm affinity estimate (log intensity, higher = more binding, comparable within an allelic series) with NKX2-6 [1] and 9.82 upbm affinity estimate (log intensity, higher = more binding, comparable within an allelic series) with NKX2-6 [2].
On to CGGCGGCC, for which the binding signal in the assay with NKX2-6 [1] was 9.64 upbm affinity estimate (log intensity, higher = more binding, comparable within an allelic series); with NKX2-6 [2] it was 9.33 upbm affinity estimate (log intensity, higher = more binding, comparable within an allelic series).
For ACGGCACG, the binding signal is 9.26 upbm affinity estimate (log intensity, higher = more binding, comparable within an allelic series) with NKX2-6 [1] and 9.49 upbm affinity estimate (log intensity, higher = more binding, comparable within an allelic series) with NKX2-6 [2].
On to CAGATCCC, for which the binding signal in the assay with NKX2-6 [1] was 9.68 upbm affinity estimate (log intensity, higher = more binding, comparable within an allelic series); in the assay with NKX2-6 [2], 9.49 upbm affinity estimate (log intensity, higher = more binding, comparable within an allelic series).
On to GGGCGGCA, for which the binding signal with NKX2-6 [1] is 9.62 upbm affinity estimate (log intensity, higher = more binding, comparable within an allelic series); with NKX2-6 [2] it was 9.36 upbm affinity estimate (log intensity, higher = more binding, comparable within an allelic series).
With GGCACAGA, the binding signal in the assay with NKX2-6 [1] was 9.3 upbm affinity estimate (log intensity, higher = more binding, comparable within an allelic series); with NKX2-6 [2] it was 9.37 upbm affinity estimate (log intensity, higher = more binding, comparable within an allelic series).
ACGCATCC: the binding signal with NKX2-6 [1] is 9.51 upbm affinity estimate (log intensity, higher = more binding, comparable within an allelic series); with NKX2-6 [2] it was 9.35 upbm affinity estimate (log intensity, higher = more binding, comparable within an allelic series).
With AAGTACTG, the binding signal in the assay with NKX2-6 [1] is 12.7 upbm affinity estimate (log intensity, higher = more binding, comparable within an allelic series); with NKX2-6 [2], 10.3 upbm affinity estimate (log intensity, higher = more binding, comparable within an allelic series).
On to CAGCCGTC, for which the binding signal in the assay with NKX2-6 [1] was 9.5 upbm affinity estimate (log intensity, higher = more binding, comparable within an allelic series); in the assay with NKX2-6 [2], 9.26 upbm affinity estimate (log intensity, higher = more binding, comparable within an allelic series).
Regarding CGGGACGC, the binding signal was 9.53 upbm affinity estimate (log intensity, higher = more binding, comparable within an allelic series) in the assay with NKX2-6 [1] and 9.25 upbm affinity estimate (log intensity, higher = more binding, comparable within an allelic series) in the assay with NKX2-6 [2].
With CAGACGGG, the binding signal in the assay with NKX2-6 [1] was 9.56 upbm affinity estimate (log intensity, higher = more binding, comparable within an allelic series); with NKX2-6 [2], 9.37 upbm affinity estimate (log intensity, higher = more binding, comparable within an allelic series).
CACCGCGC: the binding signal was 8.99 upbm affinity estimate (log intensity, higher = more binding, comparable within an allelic series) with NKX2-6 [1] and 9.25 upbm affinity estimate (log intensity, higher = more binding, comparable within an allelic series) with NKX2-6 [2].
Turning to CAGACTAG, the binding signal in the assay with NKX2-6 [1] was 9.38 upbm affinity estimate (log intensity, higher = more binding, comparable within an allelic series); with NKX2-6 [2] it was 9.36 upbm affinity estimate (log intensity, higher = more binding, comparable within an allelic series).
As to ACGGACGA, the binding signal with NKX2-6 [1] is 9.27 upbm affinity estimate (log intensity, higher = more binding, comparable within an allelic series); with NKX2-6 [2], 9.49 upbm affinity estimate (log intensity, higher = more binding, comparable within an allelic series).
As to CCCAGCAG, the binding signal with NKX2-6 [1] is 9.19 upbm affinity estimate (log intensity, higher = more binding, comparable within an allelic series); with NKX2-6 [2], 9.49 upbm affinity estimate (log intensity, higher = more binding, comparable within an allelic series).
For GTTCCACA, the binding signal is 9.21 upbm affinity estimate (log intensity, higher = more binding, comparable within an allelic series) with NKX2-6 [1] and 9.42 upbm affinity estimate (log intensity, higher = more binding, comparable within an allelic series) with NKX2-6 [2].
For CCGCGCGG, the binding signal was 9.66 upbm affinity estimate (log intensity, higher = more binding, comparable within an allelic series) in the assay with NKX2-6 [1] and 9.56 upbm affinity estimate (log intensity, higher = more binding, comparable within an allelic series) with NKX2-6 [2].
Consider AGCGGAGC, for which the binding signal in the assay with NKX2-6 [1] was 9.34 upbm affinity estimate (log intensity, higher = more binding, comparable within an allelic series); with NKX2-6 [2] it was 9.31 upbm affinity estimate (log intensity, higher = more binding, comparable within an allelic series).

Values taken from paper PMC11006913.
